Source: the supplement of paper PMC6555819

Key:
Assay in all cases: PBM binding z-score (relative to random genomic background probes); higher = stronger binding; sequences stand for … in GC…GCGATTGACAGCGTAGAATGAAGG
[1] = test system: FXR:RXRa (NR concentration 270 nM, RXRa partner concentration 90 nM)
Procedure, shortened: (§1)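 Custom Agilent 4×180K protein-binding microarrays carried double-stranded probes, each with a 34-nt variable region. These regions held direct-repeat seeds, single-nucleotide variants, half-site ablations and random human genomic background sequences. Ligand-free nuclear receptor dimers were incubated on the arrays for 1 h, antibodies against each partner (one per run) detected binding, and scanned fluorescence was regression-normalized. Binding z-scores take the random background probes as reference.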

[2] = test system: LXRa:RXRa (NR concentration 270 nM, RXRa partner concentration 90 nM)
Procedure, shortened: as §1

[3] = test system: LXRa homodimer (NR concentration 270 nM)
Procedure, shortened: as §1

[4] = test system: LXRb:RXRa (NR concentration 270 nM, RXRa partner concentration 90 nM)
Procedure, shortened: as §1

[5] = test system: LXRb homodimer (NR concentration 270 nM)
Procedure, shortened: as §1

[6] = test system: PPARa:RXRa (NR concentration 270 nM, RXRa partner concentration 90 nM)
Procedure, shortened: as §1

[7] = test system: PPARg:RXRa (NR concentration 180 nM, RXRa partner concentration 90 nM)
Procedure, shortened: as §1

[8] = test system: PPARg:RXRa 270nM:90nM, anti-RXR (NR concentration 270 nM, RXRa partner concentration 90 nM)
Procedure, shortened: as §1

[9] = test system: PPARg:RXRa 30nM:10nM, anti-RXR (NR concentration 30 nM, RXRa partner concentration 10 nM)
Procedure, shortened: as §1

[10] = test system: PPARg:RXRa 90nM:30nM, anti-RXR (NR concentration 90 nM, RXRa partner concentration 30 nM)
Procedure, shortened: as §1

[11] = test system: PPARg:RXRa DBDmut IVT, anti-RXR (DBD mutation: RXRa K156A/R161A, NR concentration 270 nM, RXRa partner concentration 90 nM)
Procedure, shortened: as §1

[12] = test system: PPARg:RXRa IVT, anti-PPARg (NR concentration 270 nM, RXRa partner concentration 90 nM)
Procedure, shortened: as §1

[13] = test system: PPARg DBDmut:RXRa IVT, anti-PPARg (DBD mutation: PPARg1 K132A/R137A, NR concentration 270 nM, RXRa partner concentration 90 nM)
Procedure, shortened: as §1

[14] = test system: PPARg DBDmut IVT, anti-PPARg (DBD mutation: PPARg1 K132A/R137A, NR concentration 270 nM)
Procedure, shortened: as §1

[15] = test system: PPARg homodimer (NR concentration 180 nM)
Procedure, shortened: as §1

[16] = test system: PXR:RXRa (NR concentration 270 nM, RXRa partner concentration 90 nM)
Procedure, shortened: as §1

[17] = test system: PXR homodimer (NR concentration 270 nM)
Procedure, shortened: as §1

[18] = test system: RARa:RXR (NR concentration 270 nM, RXRa partner concentration 90 nM)
Procedure, shortened: as §1

[19] = test system: RARa homodimer (NR concentration 270 nM)
Procedure, shortened: as §1

[20] = test system: RARb:RXRa (NR concentration 270 nM, RXRa partner concentration 90 nM)
Procedure, shortened: as §1

Row | Sequence | PBM binding z-score [1] | PBM binding z-score [2] | PBM binding z-score [3] | PBM binding z-score [4] | PBM binding z-score [5] | PBM binding z-score [6] | PBM binding z-score [7] | PBM binding z-score [8] | PBM binding z-score [9] | PBM binding z-score [10] | PBM binding z-score [11] | PBM binding z-score [12] | PBM binding z-score [13] | PBM binding z-score [14] | PBM binding z-score [15] | PBM binding z-score [16] | PBM binding z-score [17] | PBM binding z-score [18] | PBM binding z-score [19] | PBM binding z-score [20]
1 | CGGACTAGGTCAAGGACAGTGAATCTCCGCACGC | 2.94 | 1.81 | -0.0937 | 1.01 | -0.662 | 3.77 | 5.95 | 5.25 | 2.5 | 4.61 | 7.61 | 7.26 | -0.333 | -0.703 | 0.837 | 0.934 | -0.0489 | 1.7 | 0.338 | 3.49
2 | CCGTACGGGTCACTGACAGGTTATAGCATTTGGA | 5.54 | 4.34 | 0.355 | 3.7 | -0.392 | 5.35 | 3.75 | 4.06 | 0.781 | 2.52 | 1.03 | 2.52 | -0.133 | -0.747 | 1.58 | 3.74 | -0.0858 | 4.79 | 0.0778 | 4
3 | CGTAAAAGTTCAACTAAGGTAACGTAAAGCACGC | 6.53 | 5.88 | 4.08 | 3.97 | 1.96 | 4.78 | 2.86 | 3.53 | 1.02 | 2.58 | 0.183 | 1.6 | 1.17 | 1.06 | 2.7 | 4.97 | 2.61 | 3.8 | 1.67 | 5.13
4 | GCGTACGGGTCAAAGGTTATAGCATGAATAGAAT | 7.58 | 5.75 | 0.516 | 5.7 | -0.18 | 6.8 | 10.5 | 8.74 | 8.99 | 9.27 | 2.3 | 4.85 | 0.234 | 2 | 4.07 | 6.11 | 0.08 | 8.62 | 0.0431 | 4.64
5 | CCAAACAGGTGAAAGGTAACTCAGTCTGGTACGC | 0.642 | 0.809 | -0.217 | 1.09 | -0.282 | 3.85 | 7.47 | 7.29 | 7.5 | 8.18 | 3.27 | 4.15 | 0.615 | 0.037 | 1.17 | 1.01 | 0.17 | 2.3 | 1.21 | 1.21
6 | CGAACTAGGTCAGAACAGGACAGTCAAGGATGAT | 1.77 | 1.06 | 0.173 | 0.627 | -0.362 | 3.31 | 5.24 | 4.41 | 1.74 | 3.31 | 7.24 | 7.46 | 1.4 | 0.732 | 0.7 | 1.08 | 0.108 | 1.05 | 0.263 | 3.08
7 | TGAATGAGGTTAACGATCAGGGAACGTGGCGTCG | 1.98 | 1.82 | -0.477 | 0.806 | -0.194 | 3.2 | 2.41 | 2.48 | 0.951 | 1.83 | 2.53 | 2.98 | 0.909 | 0.129 | 0.132 | 0.809 | -0.38 | 2.15 | -0.0277 | 2.01
8 | GATAAAGGGTCAAGGCCAGAGTACGCGTATTGAT | 7.29 | 5.43 | 0.637 | 4.49 | 0.548 | 6.28 | 6.56 | 6.32 | 3.17 | 5.23 | 3.62 | 4.58 | 0.966 | 0.381 | 3.16 | 4.19 | 0.42 | 5.07 | 0.732 | 5.26
9 | CGTCCAAGGTCAGAGAGGTCAGTTAATGCCGAGT | 6.19 | 5.39 | 3.93 | 4.99 | 0.784 | 4.72 | 3.34 | 4.09 | 0.894 | 2.9 | 3.01 | 3.3 | 0.545 | 0.19 | 6.18 | 6.24 | 12.6 | 5.94 | 3.51 | 5.22
10 | TCGAGTAGGTTACCATTGGGGCATTCAGCTTTCT | 0.101 | 1.68 | -0.373 | 0.964 | -0.492 | 0.792 | 0.0586 | 1.23 | 0.995 | 1.17 | 3.26 | 2.88 | -0.0492 | -0.763 | -0.00669 | 0.0838 | -0.677 | 0.409 | -0.577 | 0.817
11 | TATACAGCGTCAAAGGCCAGAGTACGAATGTCGA | -0.579 | -0.473 | -0.358 | -0.616 | -0.382 | 0.0937 | 1.16 | 1.62 | 0.56 | 1.13 | -0.701 | 0.258 | -0.154 | 0.515 | -0.844 | -0.442 | -0.0905 | -0.513 | -0.705 | 0.524
12 | ATAACGAGGGCACGCTGAGTTGATAGCAGAGTAG | 0.657 | 1.11 | -0.0272 | 0.34 | 0.00771 | 2.24 | 2.45 | 1.88 | 0.803 | 1.22 | 4.2 | 4.09 | 1.98 | 1.47 | 0.669 | 1.83 | 0.518 | 1.04 | -0.277 | 2.61
13 | CCTTACGGGTCACCGACAGGTTATAGCATTTGGA | 6.22 | 4.88 | 0.46 | 3.96 | -0.223 | 5.69 | 6.3 | 5.64 | 2.16 | 4.6 | 2.51 | 4.22 | 0.292 | 0.016 | 3.32 | 4.11 | -0.087 | 5.27 | 0.277 | 4.52
14 | GCTTGTAGATAAAGGTTAAGAAAGACTAAGCTAA | 0.528 | 2.06 | 0.00551 | 1.54 | -0.409 | 2.29 | 1.41 | 2.24 | 0.494 | 1.88 | -0.151 | 0.466 | 0.79 | -0.0657 | 0.422 | 0.774 | -0.193 | 1.62 | 0.598 | 1.66
15 | GCTAGTTGGTCAGTAAGAGGTCACACACCGGTCG | 2.76 | 3.64 | 4.57 | 3.51 | 0.636 | 3.99 | 1.86 | 2.95 | 1.14 | 2.34 | 0.963 | 2.75 | 0.167 | 0.349 | 2.96 | 4.78 | 1.57 | 5.53 | 2.06 | 3.73
